Test results taken from the supplement of paper PMC4954754.
± gives the uncertainty stated by the source.

What follows are compounds tested on HEK293T-Rex XBP1-RLuc (assay: XBP1-RLuc splicing reporter activation, triplicate, relative to 500 nM thapsigargin (% of thapsigargin); higher = stronger IRE1/XBP1s reporter activation). Details: 6.8 µM; 18 h; screen: confirmation.
Procedure: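 HEK293T-Rex cells stably expressing the ERSE-firefly luciferase (BiP promoter, ATF6-preferring) or XBP1-splicing Renilla luciferase (IRE1/XBP1s) reporter, 1536-well plates, compound at 6.8 µM for 18 hr at 37 °C; luminescence read […] and expressed as % activation = 100*(compound - median DMSO)/(median 500 nM thapsigargin - median DMSO). Primary screen was single-pass; confirmation screen in triplicate (mean ± SD).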

Point of comparison: `O=C(CCCN1CCC2(CC1)C(=O)N(Cc1cccc(F)c1)CN2c1ccccc1)c1ccc(F)cc1`, “XBP1-RLuc splicing reporter activation” value 185 ± 9.3. Against it:
- CC(=O)NC1C(OC2OC(CC(O)C3OC(n4ccc(=O)[nH]c4=O)C(O)C3O)C(O)C(O)C2NC(=O)/C=C\CCCCCCCCCC(C)C)OC(CO)C(O)C1O (stereo not given) — lower, 61.23 ± 0.33
- CNc1ccc2oc(C[C@H]3O[C@@]4(CC[C@H]3C)O[C@H]([C@H](C)C(=O)c3ccc[nH]3)[C@H](C)C[C@H]4C)nc2c1C(=O)O — lower, 50 ± 2.1
- O=C(CCCN1CCC2(CC1)C(=O)NCN2c1ccccc1)c1ccc(F)cc1 — higher, 202 ± 6.1

In the case of `C/C=C(/C)C(=O)O[C@H]1C(C)=C2[C@H]([C@@H]1OC(=O)CCCCCCC)[C@@](C)(OC(C)=O)C[C@H](OC(=O)CCC)[C@@]1(O)[C@H]2OC(=O)[C@@]1(C)O`, the “XBP1-RLuc splicing reporter activation” value is reported as 104.
